VDR inhibitor: inhibitors of human vitamin D receptor; P11473; VDR-SRC2-3 peptide fluorescence polarization, 2 h; Potency, µM, most hits filed as inhibitors; 400,000 tested, 0.93% active; AID 504847
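FP read-out; VDR + SRC2-3 coactivator peptide; 23 nl compound by pintool; 2 h RT incubation; reagents held at 4 deg C, protected from light.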
BRCA1 expr up: activators of BRCA1 expression | MCF7-BRCA1-FFLuc reporter, luminescence, 48 h; response scale: scaled: vehicle 0%, 10 µM genistein 100% | Potency, µM (doses to about 46.1 µM), hits mostly activators | 380,000 tested, 1.1% active | AID 624202; also: nearly all actives have a fitted effect of over 80% in size
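Luminescence from a BRCA1-driven firefly luciferase in MCF7 cells was the read-out, taken 15 min after substrate addition following 48 h compound exposure at 37 °C. Data were normalized to a 10 microM genistein control and DMSO vehicle.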
Tb PFK inh-1: inhibitors of T. brucei phosphofructokinase | Potency, µM (highest dose often 57.5 µM), usual class: inhibitors | O15648 | 330,000 tested, 0.17% active | T. brucei PFK, ADP-Glo luminescence; also: nearly all actives have a fitted effect of over 60% in size
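PFK 1.25 nM, F6P 0.5 mM, ATP 0.1 mM, 0.1 M TEA pH 8.0, 5 mM MgCl2, 0.01% Tween20, 0.1% BSA; 45 min RT. ADP-Glo readout. qHTS titration up to 57 uM; curves fitted, compounds curve-classed.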
PLK1 PBD inh: inhibitors of human PLK1 polo-box domain binding; P53350; Plk1 PBD binding of FITC phosphopeptide, fluorescence polarization; Potency, µM, usual class: inhibitors; 360,000 tested, 2.8% active; AID 720504; also: series mostly up to about 57 µM; nearly all actives have a fitted effect of over 65% in size
Target sequence (P53350 whole entry, looked up, the tested form may be a part): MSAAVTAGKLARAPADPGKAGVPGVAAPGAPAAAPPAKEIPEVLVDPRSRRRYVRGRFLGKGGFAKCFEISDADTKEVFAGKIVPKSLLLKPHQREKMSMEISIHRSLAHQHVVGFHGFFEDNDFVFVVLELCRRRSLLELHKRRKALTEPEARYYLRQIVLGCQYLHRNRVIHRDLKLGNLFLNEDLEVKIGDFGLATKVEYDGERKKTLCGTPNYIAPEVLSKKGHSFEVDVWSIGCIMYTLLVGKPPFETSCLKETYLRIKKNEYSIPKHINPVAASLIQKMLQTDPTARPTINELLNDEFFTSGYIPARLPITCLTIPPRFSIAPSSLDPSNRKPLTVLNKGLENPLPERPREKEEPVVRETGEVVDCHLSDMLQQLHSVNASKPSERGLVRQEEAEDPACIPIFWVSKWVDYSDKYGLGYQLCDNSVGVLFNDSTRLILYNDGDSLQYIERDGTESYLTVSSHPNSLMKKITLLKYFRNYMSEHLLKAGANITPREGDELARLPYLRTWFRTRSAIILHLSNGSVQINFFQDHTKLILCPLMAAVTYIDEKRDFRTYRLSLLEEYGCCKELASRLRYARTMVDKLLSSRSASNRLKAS
Tb PFK KinaseGlo: Tb phosphofructokinase inhibition, orthogonal luminescence; shares compounds with Tb PFK inh-1; Tb PFK enzyme, ATP depletion, Kinase-Glo Plus luminescence; Potency, µM (highest dose often 57.5 µM); 1,100 tested, 47% active; AID 504636; calls by dose curve; also: nearly all actives have a fitted effect of over 60% in size
Tb PFK inh-2: validation of T. brucei phosphofructokinase inhibitors. shares compounds with Tb PFK inh-1. purified T. brucei PFK, ADP-Glo luminescence, 45 min. Potency, µM (highest dose often 57.5 µM), actives largely listed as inhibitors. 1,100 tested, 41% active. AID 504637; also: nearly all actives have a fitted effect of over 60% in size
USP1 UbRho: validation of human USP1/UAF1 inhibitors; shares compounds with VDR inhibitor; Ub-Rhodamine cleavage, fluorescence kinetic read; Potency, µM (titrated, usually from 56.8 µM), actives largely listed as inhibitors; 50 tested, 50% active
VDR inh confirm: confirmation of human vitamin D receptor inhibitors; shares compounds with VDR inhibitor; VDR-coactivator inhibition assay, qHTS confirmation; Potency, µM, actives largely listed as inhibitors; 840 tested, 89% active; AID 602199
VDR FP fluor: VDR (human) coactivator binding inhibition, fluorescein polarization; shares compounds with VDR inhibitor; VDR-coactivator binding, fluorescein fluorescence polarization; Potency, µM (highest dose often 57.1 µM), most hits filed as inhibitors; 840 tested, 48% active
VDR bla reporter: inhibits human VDR in beta-lactamase reporter cells | shares compounds with VDR inhibitor | VDR beta-lactamase reporter cells, FRET ratio; cells co-treated with VDR agonist LG190178 | Potency, µM (doses to about 46.1 µM), hits mostly inhibitors | 840 tested, 23% active
VDR cytotox: counter-screen for vitamin D receptor inhibitors: cytotoxicity. shares compounds with VDR inhibitor. cytotoxicity counter-screen, cell viability, qHTS. Potency, µM (titrated, usually from 48.3 µM), actives largely listed as cytotoxic. 840 tested, 18% active. AID 602204; also: nearly all actives have a fitted effect of over 75% in size
TbPYK confirm: Trypanosoma brucei pyruvate kinase inhibition, cherry-pick confirmation; shares compounds with PLK1 PBD inh; recombinant TbPYK, Kinase-Glo ATP luminescence; Potency, µM (titrated, usually from 76.9 µM), usual class: inhibitors; 890 tested, 67% active; also: nearly all actives have a fitted effect of over 70% in size
TbPYK ADP-Glo: orthogonal confirmation of Trypanosoma brucei pyruvate kinase inhibitors; shares compounds with PLK1 PBD inh; AID 720584; Potency, µM (titrated, usually from 76.9 µM), hits mostly inhibitors; 890 tested, 62% active; recombinant TbPYK, ADP-Glo luminescence, 60 min; also: nearly all actives have a fitted effect of over 75% in size
A number is an active result; 0 = inactive; ? = inconclusive; - = not tested or not shown. In the library only some 3.9% were active in any assay of this set; here they are far more common. Unless noted, calls follow the shape of the dose curve; as a rule, active = well fitted curve in the direction sought with a large enough effect; inconclusive = small, poorly fitted or top-dose-only effect, or another doubt; inactive = no such curve, though single readings can be large; an effect the other way counts as inactive or inconclusive.

SMILES	VDR inhibitor	BRCA1 expr up	Tb PFK inh-1	PLK1 PBD inh	others
NC(Cc1cc(O)c(O)cc1O)C(=O)O (centres undefined)	45µM	0	0.85µM	-	USP1 UbRho=12µM
Cn1c(=O)[nH]c(=O)c2c1nc(SCCN1CCCCC1)n2CCCc1ccccc1	35µM	0	?	2.4µM	Tb PFK KinaseGlo=6.7µM;Tb PFK inh-2=17µM;TbPYK confirm=3.5µM;TbPYK ADP-Glo=4.5µM
Cc1c(Br)c(O)c(Br)c2sc(=O)oc12	?	0	?	27µM	Tb PFK KinaseGlo=0;Tb PFK inh-2=0;TbPYK confirm=?;TbPYK ADP-Glo=?
CN1CCC2=C[C@@H](O)[C@@H]3OC(=O)c4cc5c(cc4C3C21)OCO5 (some centres undefined)	0	-	-	-
O=C1C=CC(=O)N1CCNc1ncc(C(F)(F)F)cc1Cl	22µM	0	21µM	2.7µM	Tb PFK KinaseGlo=5.4µM;Tb PFK inh-2=13µM;TbPYK confirm=1.3µM;TbPYK ADP-Glo=4µM
COC(=O)CCC(=O)Nc1sc(Cc2ccccc2)c(C)c1C(N)=O	20µM	0	0	2.4µM	VDR inh confirm=?;VDR FP fluor=?;VDR bla reporter=0;VDR cytotox=0
C#CCN(C)[C@@H](C)Cc1ccccc1	0	-	-	-
Cc1ccc(C(=O)NC2CCN(S(=O)(=O)c3ccc(C)cc3)CC2)cc1	?	0	0	0
COc1ccc2c(c1)[C@@]13CCCC[C@H]1[C@@H](C2)NCC3	0	-	-	-
O=S(=O)(/C(=C/c1ccc(C(F)(F)F)cc1)c1nc2ccccc2[nH]1)c1ccccc1	16µM	0	0	0	VDR inh confirm=3.8;VDR FP fluor=?;VDR bla reporter=2.3µM;VDR cytotox=8.2µM
Cc1ccc(O)c(NC2=C(Cl)C(=O)N(Cc3ccccc3)C2=O)c1	?	0	24µM	3µM	Tb PFK KinaseGlo=11µM;Tb PFK inh-2=19µM;TbPYK confirm=16µM;TbPYK ADP-Glo=20µM
CC(C)Cc1nc2cccnc2n1C1CCNCC1	0	0	-	-
COc1ccc(/C=C2/C(=O)NC(=S)N(C3CC3)C2=O)cc1CN1C(=O)c2ccccc2C1=O	45µM	0	0	2.7µM	VDR inh confirm=11;VDR FP fluor=7.9µM;VDR bla reporter=0;VDR cytotox=?
CCc1c(C)sc(NC(=O)c2ccoc2C)c1C(N)=O	35µM	0	?	2.7µM	Tb PFK KinaseGlo=3.4µM;Tb PFK inh-2=8.5µM;VDR inh confirm=6.7;VDR FP fluor=?;VDR bla reporter=0;VDR cytotox=0;TbPYK confirm=14µM;TbPYK ADP-Glo=16µM
CN1C(=O)/C(=C\N2CCc3ccccc32)C(=O)NC1=S	0	0	0	0
NC(=O)c1ccsc1NC(=O)COC(=O)Cc1ccccc1	0	0	?	0
N#CC(C#N)=NNc1ccc(-n2ccc(C(F)(F)F)n2)cc1	20µM	0	0	?	VDR inh confirm=3;VDR FP fluor=?;VDR bla reporter=?;VDR cytotox=?
CC12CCC3C(CCC4=C(O)C(=O)CCC43C)C1CCC2=O (centres undefined)	0	-	-	-
N[C@@H](Cc1cc(I)c(O)c(I)c1)C(=O)O	?	0	0	0
CC(C)c1cccc(O)c(=O)c1	?	0	0	0
Cc1ccc(/C=C2/NC(=O)N(Cc3ccccc3F)C2=O)o1	79µM	0	?	0	Tb PFK KinaseGlo=?;Tb PFK inh-2=0;TbPYK confirm=?;TbPYK ADP-Glo=35µM
CN1CC[C@@]2(CCCN(C(=O)c3ccco3)C2)C1	0	-	-	-
Cc1c(N2C(=O)/C(=C\c3ccccc3O)SC2=S)c(=O)n(-c2ccccc2)n1C	?	0	21µM	1.7µM	Tb PFK KinaseGlo=?;Tb PFK inh-2=0;TbPYK confirm=4.5µM;TbPYK ADP-Glo=7.9µM
CCN(CC)c1ccc(/C=C2\C(=O)NC(=S)N(c3ccc(OC)cc3OC)C2=O)o1	0	0	-	0
Cc1ccccc1N1C(=O)NC(=O)/C(=C\c2ccc3c(c2)CCCN3Cc2ccccc2)C1=O	40µM	0	0	?	VDR inh confirm=12;VDR FP fluor=0;VDR bla reporter=0;VDR cytotox=0
SMILES	VDR inhibitor	BRCA1 expr up	Tb PFK inh-1	PLK1 PBD inh	others
CCN(CC)C(=O)c1ccc(NC(=O)CCn2nc(-c3ccc(C)cc3)c3ccccc3c2=O)cc1	0	-	-	-
CN1CC[C@]2(C)c3cc(O)ccc3N(C)[C@@H]12	?	-	-	-	USP1 UbRho=?
CC1[C@H]2Cc3ccc(O)cc3[C@]1(C)CCN2CCc1ccccc1 (some centres undefined)	0	0	0	0
Nc1c(C(=O)Nc2ccc(Cl)c(C(F)(F)F)c2)sc2nc3c(cc12)N1CCC3CC1	0	-	-	-
CC1=CC2/C=C(\C)CCC(O)C(O)/C=C/C(=O)C23C(=O)NC(CC(C)C)C3C1C (centres undefined)	22µM	0	0	?	VDR inh confirm=17;VDR FP fluor=?;VDR bla reporter=7.3µM;VDR cytotox=15µM
COc1ccc(OC)c(NC(=O)C2C(C(=O)O)C3(Cl)C(Cl)=C(Cl)C2(Cl)C3(Cl)Cl)c1 (centres undefined)	0	0	0	?

Assay outcomes as filed in PubChem.
